# Reference: PubChem BioAssay AID449762 (Southern Research Specialized Biocontainment Screening …, 2010)
# In all, about 330,000 compounds went through this assay and about 1,900 (0.58%) were called active. Another 4% or so got no clear call; they are omitted. No stated cut-off is given here; in the data, inconclusive means inhibition above about 70% without an active follow-up result; inactive means below that. Not all results are given here. Entries with a potency or affinity are not part of this list.
# Test: M. tuberculosis growth inhibition, HTS (AID 449762);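 further: bacterial growth assessed after seven days of incubation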
# Conditions: M. tuberculosis H37Rv growth inhibition, 7H9 media; at 25 µM; active compounds read high
row,SMILES,inhibition
1,COc1ccc(C2C(C#N)=C(N)Oc3cc(C)n(Cc4ccncc4)c(=O)c32)cc1 (centres undefined),-7.68% (inactive)
2,O=C(CCn1cnc2ccccc2c1=O)Nc1ccc2c(c1)OCCO2,-3.32% (inactive)
3,CCN(CC)c1ccc2c(Cl)cc(=O)oc2c1,5.83% (inactive)
4,CCN(CC)c1ccc2c(C)c(Cl)c(=O)oc2c1,-3.19% (inactive)
5,Cc1nc(C)c(C(=O)OCC(=O)NCc2ccccc2Cl)s1,3.01% (inactive)
6,CCOC(=O)c1cnc2ccc(OCC)cc2c1N1CCN(C)CC1,4.95% (inactive)
7,CCOC(=O)c1cnc2ccc(OCC)cc2c1N1CCN(c2ccccc2OC)CC1,63.7% (inactive)
8,C=CCN(CC(=O)NCc1ccccc1)C(=O)c1csnn1,-1.06% (inactive)
9,O=C(O)C1CC=CCC1C(=O)NCCCN1CCCC1=O (centres undefined),-30.3% (inactive)
10,O=[N+]([O-])c1ccc2nc(-[n+]3c(-c4ccccc4)cc(-c4ccccc4)cc3-c3ccccc3)[nH]c2c1,27.2% (inactive)
11,O=C(O)c1ccc(-[n+]2c(-c3ccccc3)cc(-c3ccccc3)cc2-c2ccccc2)cc1,-13.1% (inactive)
12,O=C([O-])c1ccc(-[n+]2c(-c3ccccc3)cc(-c3ccccc3)cc2-c2ccccc2)cc1,55.9% (inactive)
13,O=[N+]([O-])c1ccc(-[n+]2c(-c3ccccc3)cc(-c3ccccc3)cc2-c2ccccc2)cc1,8.42% (inactive)
14,Cc1ccc(-c2cc(-c3ccccc3)cc(-c3ccccc3)[n+]2-c2ccc(C(=O)O)cc2)cc1,-6.06% (inactive)
15,Cc1ccc(-c2cc(-c3ccc(C)cc3)[n+](-c3ccc(C(=O)O)cc3)c(-c3ccc(C)cc3)c2)cc1,6.26% (inactive)
16,CC(C)(C)OC(=O)[C@H](Cc1ccccc1)NC(=O)c1nc[nH]c1C(=O)N[C@@H](CCCCN)C(=O)OC(C)(C)C,-1.19% (inactive)
17,CC(Cc1ccco1)NC(=O)c1ccc(C(F)(F)F)cc1 (centres undefined),4.71% (inactive)
18,COc1ccc(Cl)cc1NC(=O)NCCN1CCNC1=O,0.11% (inactive)
19,COc1ccc(/C(N)=N/OC(=O)CCCc2ccccc2)cc1OC,14.8% (inactive)
20,O=C(O)c1cccc(NC(=O)c2cc(S(=O)(=O)N3CCOCC3)cs2)c1,-7.54% (inactive)
21,CCOC(=O)N1CCC(N(CCN(C)C)C(=S)Nc2ccccc2OCC)CC1,7.57% (inactive)
22,CC1CCC(NCc2ccco2)CC1 (centres undefined),-0.39% (inactive)
23,CCC1=C(OC(=O)N(CC)CC)N2C(=O)OC(=NCCc3c[nH]c4ccccc34)[C@]2(Cc2ccccc2)[C@H]2C1=CC[C@H]1C(=O)N(CC)C(=O)[C@H]12,-7.04% (inactive)

row,SMILES,inhibition
1,CCC1=C(OC(=O)N(CC)CC)N2C(=O)OC(=NCCc3c[nH]c4ccccc34)[C@]2(Cc2ccccc2)[C@H]2C1=CC[C@H]1C(=O)N(C)C(=O)[C@H]12,68.8% (inactive)
2,O=C(NCC1CCCO1)C(=O)N/N=C/c1c(F)cccc1Cl (centres undefined),5.59% (inactive)
3,NC(N)=Nc1nc2ccccc2o1,4.74% (inactive)
4,CCCCN(C(=O)c1cnccn1)c1c(N)n(CCC)c(=O)[nH]c1=O,-6.33% (inactive)
5,OC(CN1CCN(c2ncc(C(F)(F)F)cc2Cl)CC1)c1ccccc1 (centres undefined),32.4% (inactive)
6,CCC(=O)c1ccc(OCC(O)CN2CCN(c3ccc(F)cc3)CC2)cc1 (centres undefined),-1.98% (inactive)
7,N#Cc1ccc(OCC(O)CN2CCN(CC(O)COc3ccc(C#N)cc3)CC2)cc1 (centres undefined),-5.84% (inactive)
8,CCC(=O)c1ccc(OCC(O)CN2CCN(c3ccccn3)CC2)cc1 (centres undefined),4.67% (inactive)
9,O=[N+]([O-])c1cc([N+](=O)[O-])c(Oc2cc(F)ccc2F)cc1NN1CCCCC1,5.39% (inactive)
10,O=C(NCCc1ccccc1)C(=O)c1cn(CC(=O)N2CCCC2)c2ccccc12,-0.08% (inactive)
11,COc1cc(NC(=O)c2cccnc2SC)cc(OC)c1OC,-4.5% (inactive)
12,Cc1cccc(NC(=O)c2nc[nH]c2C(=O)N(C)Cc2ccccc2)c1,27.5% (inactive)
13,COc1cc(OC)cc(C(=O)N[C@H](C(=O)NC23CC4CC(CC(C4)C2)C3)C(C)C)c1,-8.25% (inactive)
14,CCCCCN(C(=O)CCC(=O)OCCOc1cccc(C)c1)c1c(N)n(CCCC)c(=O)[nH]c1=O,44.3% (inactive)
15,CCOc1cc(Cl)c(NC(C)=O)cc1OCC,-1.54% (inactive)
16,CCOc1cc(NC(=S)Nc2ccc(Cl)cc2)c(OCC)cc1NC(C)=O,-3.61% (inactive)
17,CC(=O)c1cccc(NC(=O)C(C)OC(=O)c2ccc(Br)o2)c1 (centres undefined),4.17% (inactive)
18,CCOC(=O)C1CCN(c2cc3c(cc2NC(=O)c2ccccc2)n(C)c(=O)n3C)CC1,-3.19% (inactive)
19,CCOC(=O)C1CCN(c2cc3c(cc2NC(=O)c2ccccc2F)n(C)c(=O)n3C)CC1,4.71% (inactive)
20,CCc1ccc(NC(=O)C2C3C=CC(C4CC34)C2C(=O)O)cc1 (centres undefined),4.87% (inactive)
21,CCCCCc1ccc(CC(=O)O)cc1,-9.58% (inactive)
22,CCCCCCNC(=O)C(=O)NCCc1ccc(Cl)cc1,-8.55% (inactive)
23,NS(=O)(=O)c1cc(C(=O)OC2CCOC2=O)ccc1Cl (centres undefined),-0.59% (inactive)

row,SMILES,inhibition
1,N/C(=N\OC(=O)c1ccc2c(c1)OCO2)c1ccc([N+](=O)[O-])cc1,0.35% (inactive)
2,CS(=O)(=O)O/N=C1\CCCCC1c1ccc([N+](=O)[O-])cc1[N+](=O)[O-] (centres undefined),11.2% (inactive)
3,CCN(CC)CCNc1ncnc2c1sc1nc(N3CCOCC3)c3c(c12)CCCC3,13.5% (inactive)
4,COc1ncnc2c1sc1nc(-c3ccccc3)c3c(c12)CCCC3,2.95% (inactive)
5,Cc1nc(-c2c(C(=O)NNC(=O)Nc3c(C)cccc3C)noc2C)cs1,-5.09% (inactive)
6,COc1ccc(OC)c(C(=O)NC2CC(C)(C)Cc3c2cnn3-c2ccccc2)c1 (centres undefined),12.2% (inactive)
7,CC(C)CC(=O)Nc1cccc(NC(=O)c2ccccc2Cl)c1,0.24% (inactive)
8,COc1ccc(CSc2nc3ccccc3c(=O)[nH]2)cc1F,2.06% (inactive)
9,Cn1cc(C=C2C(=O)NC(=O)NC2=O)c2ccccc21,-7.12% (inactive)
10,COc1ccc(N2C(=O)NC(=O)/C(=C\c3cn(C)c4ccccc34)C2=O)cc1,3.04% (inactive)
11,COC(=O)c1ccc(C(c2c(N)n(CC(C)C)c(=O)[nH]c2=O)N2CCN(c3ccccc3)CC2)cc1 (centres undefined),7.1% (inactive)
12,CCOC(=O)CC(=O)CSc1nnc2c(n1)[nH]c1ccccc12,7.32% (inactive)
13,COc1ccc(C2CC(c3c(Cl)cccc3Cl)n3nc(N)nc3N2)cc1 (centres undefined),-4.95% (inactive)
14,Cc1cc(C)nc(NC(=S)NC(=O)c2ccccc2)n1,-0.74% (inactive)
15,O=C(C1CCC(CNc2c(N3CCCCC3)c(=O)c2=O)CC1)N1CCCC1 (centres undefined),-1.43% (inactive)
16,CC1CCN(C(=O)C2CCC(CNc3c(N4CCCCC4)c(=O)c3=O)CC2)CC1 (centres undefined),-6.49% (inactive)
17,CC(=O)NCC1CCCN(C(=O)c2ccc(OC3CCN(Cc4ccccn4)CC3)cc2)C1 (centres undefined),8.85% (inactive)
18,CC(Oc1ccc2c3c(c(=O)oc2c1)CCC3)C(=O)NC1CCN(Cc2ccccc2)CC1 (centres undefined),5.54% (inactive)
19,O=C(NCc1ccccc1Cl)c1ccc(S(=O)(=O)Nc2cccc(C(F)(F)F)c2)cc1,-11.7% (inactive)
20,S=C(NCc1cccnc1)Nc1ccc(Oc2ccccc2)cc1,4.52% (inactive)
21,c1ccc(-c2nc(N3CCCCC3)nc3ccccc23)cc1,36.9% (inactive)
22,Clc1ccc(-c2nc(N3CCCCC3)nc3ccccc23)cc1,8.31% (inactive)
23,COc1cc(OC)cc(C(=O)Nc2cccc(-c3ccc(N4CCOCC4)nn3)c2)c1,-3.98% (inactive)

row,SMILES,inhibition
1,COc1ccc(C(=O)NNC(=O)c2ccc(S(=O)(=O)N3CCOCC3)cc2)cc1,0.01% (inactive)
2,CCCN1C(=O)C2(SC(NC(C)=O)=NN2C(C)=O)c2cc(C)ccc21 (centres undefined),-6.76% (inactive)
3,COc1cc(F)ccc1S(=O)(=O)N1CCN(C23CC4CC(CC(C4)C2)C3)CC1,9.71% (inactive)
4,COc1ccc(OC)c(S(=O)(=O)N2CCN(C34CC5CC(CC(C5)C3)C4)CC2)c1,2.72% (inactive)
5,Oc1[nH]c2ccc(Br)cc2c1N=NC(=S)N1CCOCC1,7.05% (inactive)
6,NC(=S)N=Nc1c(O)[nH]c2ccccc12,-9.66% (inactive)
7,CCCc1cc(C(=O)Nc2ccc(C(C)=O)cc2)no1,29.9% (inactive)
8,CCc1ccc(NC(=O)c2cc(CC(C)C)on2)cc1,4.83% (inactive)
9,CCOc1ccc(C(=S)N2CCN(C)CC2)cc1,-1.09% (inactive)
10,CCc1nc(C)cn1S(=O)(=O)c1cc(Cl)c(OC)cc1Cl,-6.76% (inactive)
11,CCN(CC)C(=O)c1ccc2c(c1)N(Cc1ccccc1)C(=O)CS2=O (centres undefined),0.11% (inactive)
12,Cc1ccc(C(=O)Nc2cccc(C(F)(F)F)c2)cc1NC(=O)c1nccn1C,-2.57% (inactive)
13,CC(=O)c1ccccc1NC(=O)COC(=O)CCC1CCCC1,9.67% (inactive)
14,CC(C)/C=C1\CC/C(=C\c2cccnc2)C1=O,11% (inactive)
15,O=C1/C(=C/c2cccnc2)CC/C1=C\c1cccnc1,-0.97% (inactive)
16,COc1cc(/C=C/C(=O)OC(C)C(=O)Nc2ccc(Cl)cn2)ccc1OC(F)F (centres undefined),28.3% (inactive)
17,COc1ccc(Nc2nc(Cl)nc(NCc3ccco3)n2)c(OC)c1,-5.12% (inactive)
18,Cc1noc(NS(=O)(=O)c2ccc(NC(=O)/C=C/c3ccc(C(C)C)cc3)cc2)c1C,-12.3% (inactive)
19,CC(C)N1C(=O)S/C(=C\c2ccc(-c3ccc(Cl)c(C(=O)O)c3)o2)C1=O,4.73% (inactive)
20,CCN(CC)c1ccc(C=C2C(=O)N(C)C(=S)N(C)C2=O)o1,1.5% (inactive)
